In PubChem BioAssay AID1508625 (Wald Lab, School of Medicine, Case Western Reserve …, 2021) one finds corrected activity, negative = more killing and z-score data, which are given here for 77 compounds.

This assay in a line: small molecules boosting NK-mediated OVCAR3 lysis – imaging, primary NK cells, calcein-AM imaging, primary screen (AID 1508625).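 Further: compound given to NK cells 16 h before adding targets at 1.5 to 1 ratio.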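 On z-score: more negative robust z means stronger NK killing of tumor cells.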 The settings on record: OVCAR3 lysis by primary NK cells, at 5 µM; z-score: measured here: robust Z-score, single-point normalisation.

With `COc1ccc(-c2ccc3c(N)c(C(=O)Nc4ccc(Br)cc4)sc3n2)cc1`, the corrected activity, negative = more killing was -3.35% and the z-score is -1.

As to `O=C1C2C(c3ccc([N+](=O)[O-])cc3)OC3(C(=O)c4ccccc4C3=O)C2C(=O)N1c1ccc(Cl)cc1` (centres undefined), the corrected activity, negative = more killing was -3.68% and the z-score was -1.14.

For `CCCCOc1ccc(CN2CCN3CCCC3C2C)cc1` (centres undefined), the corrected activity, negative = more killing is -3.8% and the z-score is -1.66.

In the case of `CN1C(=O)c2ccccc2C(C(=O)NCCCN2CCCCCC2)C1c1cccs1` (centres undefined), the corrected activity, negative = more killing is -5.67% and the z-score is -1.41.

As to `COc1ccc(-n2c(=S)[nH]c3cc(C(=O)O)ccc3c2=O)cc1`, the corrected activity, negative = more killing was -5.11% and the z-score was -1.63.

In the case of `Cc1c(C(=O)Oc2cccc3ccccc23)cccc1[N+](=O)[O-]`, the corrected activity, negative = more killing is -7.35% and the z-score was -2.77.

On to `CC(C)NC(=O)CCNC(=O)Cn1cnc2sc3c(c2c1=O)CCCC3`, for which the corrected activity, negative = more killing is -6.97% and the z-score was -2.22.

As for `CCc1ccccc1N1C(=O)C2C(c3ccc(Br)cc3)OC3(C(=O)c4ccccc4C3=O)C2C1=O` (centres undefined), the corrected activity, negative = more killing was 0.455% and the z-score is 0.141.

With `CCCSc1nc2c([nH]c3ccccc32)c(=O)n1-c1ccc(OC)cc1`, the corrected activity, negative = more killing was -5.59% and the z-score was -1.39.

Take `O=C(Oc1ccc(C(=S)N2CCCCC2)cc1)c1ccccc1`: the corrected activity, negative = more killing was -2.77% and the z-score is -0.857.

In the case of `O=c1c2cn[nH]c2nc(SCc2ccccc2F)n1-c1ccc(Oc2ccccc2)cc1`, the corrected activity, negative = more killing is -0.689% and the z-score was -0.251.

In the case of `CCOC(=O)Cn1nc(-c2ccc(C)cc2)ccc1=O`, the corrected activity, negative = more killing is -0.853% and the z-score is -0.23.

As for `Cc1ccc(NC(=O)CSc2ccc(Nc3ccc(C)cc3)nn2)cc1`, the corrected activity, negative = more killing is -2.33% and the z-score was -0.695.

For the compound `COc1ccc(-c2nn(-c3ccccc3)cc2C(=O)OCc2ccccc2)cc1`, the corrected activity, negative = more killing is -2.27% and the z-score was -1.22.

For `CC1CCCN(c2ncnc3scc(-c4ccccc4)c23)C1` (centres undefined), the corrected activity, negative = more killing is -2.34% and the z-score is -0.85.

For the compound `CC(=O)Nc1ncc(Br)cc1[N+](=O)[O-]`, the corrected activity, negative = more killing is -1.26% and the z-score is -0.391.

For the compound `Cc1ccc(Nc2nc(C)cc(C)c2C(N)=O)cc1`, the corrected activity, negative = more killing is -3.73% and the z-score was -1.66.

For the compound `CCCCNC(=O)c1cc(Nc2ccc(CC)cc2)nc2ccccc12`, the corrected activity, negative = more killing was -8.29% and the z-score was -2.03.

Take `CCOc1ccc(OCC)c(NC(=O)C2(S(=O)(=O)c3ccc(Cl)cc3)CC2)c1`: the corrected activity, negative = more killing was -4.65% and the z-score is -1.32.

Regarding `Cc1ccc(NC(=O)c2cc(S(=O)(=O)NCCc3ccccc3)ccc2F)cc1F`, the corrected activity, negative = more killing is -5% and the z-score is -1.35.

As to `CCOC(=O)c1conc1-c1cccs1`, the corrected activity, negative = more killing was -0.622% and the z-score was -0.198.

Take `CC(=O)c1cccc(NC(=O)CSc2ccc(Cl)cc2)c1`: the corrected activity, negative = more killing is -1.79% and the z-score was -0.668.

For `COc1ccc(C(=O)Nc2ccc(NC(=O)c3ccc(C(C)(C)C)cc3)cc2)cc1[N+](=O)[O-]`, the corrected activity, negative = more killing was -5.92% and the z-score was -2.1.

As for `CCC(Cc1ccccc1)NS(=O)(=O)c1ccc(F)c(C(=O)Nc2ccc(C)c(F)c2)c1` (centres undefined), the corrected activity, negative = more killing was -2.04% and the z-score was -0.551.

For `FC(F)(F)c1cc(-c2cccs2)nc2nc(=S)[nH]n12`, the corrected activity, negative = more killing was -2.93% and the z-score is -0.791.

Consider `CCOC(=O)CCN1C(=O)C(=Cc2cccc(OC)c2)SC1=S`, for which the corrected activity, negative = more killing is -4.87% and the z-score is -1.55.

Consider `O=[N+]([O-])c1ccc(CNC2CCCC2)cc1`, for which the corrected activity, negative = more killing was -5.52% and the z-score is -1.76.

On to `O=C(CCCn1c(=S)[nH]c2cc3c(cc2c1=O)OCO3)N1CCN(Cc2ccc3c(c2)OCO3)CC1`, for which the corrected activity, negative = more killing was -2.04% and the z-score was -0.54.

For the compound `O=C(Oc1ccccc1C(=S)N1CCOCC1)c1ccc([N+](=O)[O-])cc1`, the corrected activity, negative = more killing was 4.47% and the z-score was 1.39.

Regarding `Cc1cc(N2CCN(C(=O)c3cccc(F)c3F)CC2)c(F)cc1[N+](=O)[O-]`, the corrected activity, negative = more killing is -4.4% and the z-score was -1.92.

Consider `O=C1CSc2ccc(S(=O)(=O)N3CCOCC3)cc2N1`, for which the corrected activity, negative = more killing was -4.98% and the z-score was -1.34.

Take `O=C(O)C1C2C=CC(O2)C1C(=O)Nc1ccccc1C(F)(F)F` (centres undefined): the corrected activity, negative = more killing was -3.8% and the z-score is -1.56.

For the compound `COc1ccc(OC)c(C2NC(=S)NC(C)=C2C(=O)Nc2ccccc2)c1` (centres undefined), the corrected activity, negative = more killing is -2.97% and the z-score was -0.92.

As for `CCc1cccc(NC(=O)CN(C)S(=O)(=O)c2cccs2)c1`, the corrected activity, negative = more killing was -4.79% and the z-score was -1.36.

On to `O=C(O)CN1C(=O)c2cccc3c(Br)ccc1c23`, for which the corrected activity, negative = more killing is -4.58% and the z-score is -2.46.

For the compound `C#CCOc1ccc2c(c1)c(C(C)=O)c(C)n2-c1ccc(OCC)cc1`, the corrected activity, negative = more killing was -1.52% and the z-score is -0.66.

With `Clc1ccc(OCCN2CCc3ccccc3C2)cc1`, the corrected activity, negative = more killing is -1.86% and the z-score was -1.03.

With `CCOc1ccc2nc(SCC(=O)NC3CC3)sc2c1`, the corrected activity, negative = more killing was -5.49% and the z-score is -1.7.

For the compound `Cc1ccc2nc(NC(=O)COC(=O)CSc3nc(C)cc(C)n3)sc2c1`, the corrected activity, negative = more killing was -4.93% and the z-score was -1.86.

With `O=C(NCc1ccccc1)c1ccc2c(=O)n(-c3cc(C(F)(F)F)ccc3Cl)c(=S)[nH]c2c1`, the corrected activity, negative = more killing was -5.46% and the z-score is -1.74.

In the case of `COc1cc(C=NS(=O)(=O)c2cccs2)cc(Br)c1O`, the corrected activity, negative = more killing was -1.94% and the z-score was -0.74.

Turning to `COc1ccc(C(N)=NOC(=O)CSc2ccccc2)cc1`, the corrected activity, negative = more killing was -1.04% and the z-score is -0.576.

In the case of `COc1ccccc1OCCCCCCN1CCOCC1`, the corrected activity, negative = more killing is -4.44% and the z-score is -1.82.

Take `Cc1cc(OCCN2CCCCCC2)ccc1[N+](=O)[O-]`: the corrected activity, negative = more killing is -3.28% and the z-score is -1.82.

`CC(C)OC(=O)CN1CCCN(S(=O)(=O)c2ccc(F)cc2)CC1`: the corrected activity, negative = more killing is -3.05% and the z-score is -0.969.

With `Cc1ccc(C)c(NC(=O)c2ccc(-c3ccccc3)cc2)c1`, the corrected activity, negative = more killing is -4.26% and the z-score is -1.81.

With `COc1ccc(OC)c(NC(=O)c2cc3cccc(OC)c3oc2=O)c1`, the corrected activity, negative = more killing is -3.03% and the z-score is -1.31.

In the case of `O=C1C(=Cc2cccc([N+](=O)[O-])c2)Sc2ccccc21`, the corrected activity, negative = more killing was -3.79% and the z-score is -1.61.

`COc1cccc(C2C3=C(CCCC3=O)NC3=C2C(=O)CCC3)c1OC`: the corrected activity, negative = more killing was -3.89% and the z-score is -1.45.

As for `CSCCOC(=O)C1=C(C)NC(=O)NC1c1cccc([N+](=O)[O-])c1` (centres undefined), the corrected activity, negative = more killing is 0.214% and the z-score was 0.0664.

Regarding `CC1(C(=O)NCC2CCCO2)CCC(=O)N1CCc1ccccc1` (centres undefined), the corrected activity, negative = more killing was -6.77% and the z-score was -1.92.

Consider `COc1ccc(S(=O)(=O)NCCc2ccccc2)c2ccccc12`, for which the corrected activity, negative = more killing was -3.37% and the z-score was -1.46.

In the case of `COc1ccc2cc3cc(C(=O)NCCCN4CCN(Cc5ccccc5)CC4)oc3nc2c1`, the corrected activity, negative = more killing was -0.58% and the z-score was -0.142.

In the case of `Cc1ccc(C)c(N=Cc2c(C)[nH]c3ccccc23)c1`, the corrected activity, negative = more killing is -2.79% and the z-score is -1.18.

As to `O=c1nc(C=Cc2ccc(Br)cc2)cc(C(F)(F)F)[nH]1`, the corrected activity, negative = more killing was 0.858% and the z-score was 0.256.

Regarding `Cc1c(C(=O)NCc2cccs2)oc2ccc(S(=O)(=O)N3CCC(C)CC3)cc12`, the corrected activity, negative = more killing was -7.39% and the z-score is -1.84.

In the case of `O=C(Nc1ccc(Cc2ccncc2)cc1)C1CCC(N2C(=O)C3CC=CCC3C2=O)CC1` (centres undefined), the corrected activity, negative = more killing was -4.96% and the z-score is -1.89.

`CC(=O)c1cccc(NC(=O)COc2ccccc2C)c1`: the corrected activity, negative = more killing is -1.74% and the z-score was -0.9.

On to `Cc1cc(Br)ccc1NC(=O)Cn1cnc2sc(C)c(S(=O)(=O)N3CCN(C)CC3)c2c1=O`, for which the corrected activity, negative = more killing was -7.06% and the z-score is -1.76.

Consider `COc1ccc(C(O)=C2C(=O)C(=O)N(CCN3CCNCC3)C2c2ccc(OC)cc2)cc1` (centres undefined), for which the corrected activity, negative = more killing was -4.32% and the z-score is -1.87.

As for `Cc1onc(-c2ccccc2)c1C(=O)Nc1cccc2c1C(=O)c1ccccc1C2=O`, the corrected activity, negative = more killing is -2.48% and the z-score is -1.02.

`CCOc1ccc(OCC(=O)NC(C)C)cc1`: the corrected activity, negative = more killing is -5.07% and the z-score is -2.82.

For the compound `O=C(Nc1ccc(Cl)cc1)c1cc(S(=O)(=O)NC2CCCC2)ccc1F`, the corrected activity, negative = more killing is -2.8% and the z-score was -0.756.

Turning to `COc1ccc(CN2C(=O)c3ccccc3C2C(=O)NCCCN2CC(C)CC(C)C2)cc1` (centres undefined), the corrected activity, negative = more killing was -3.06% and the z-score is -0.869.

`O=C(NN=Cc1c(Br)cc(Br)c(O)c1Br)c1ccncc1`: the corrected activity, negative = more killing is -1.17% and the z-score is -0.607.

On to `Brc1cccc(-c2nnc3sc(CN4CCOCC4)cn23)c1`, for which the corrected activity, negative = more killing is -6.12% and the z-score was -1.74.

Regarding `CN(C(=O)c1cnc2n(c1=O)CCS2)c1ccccc1`, the corrected activity, negative = more killing is -7.51% and the z-score is -2.39.

Regarding `COc1ccc(OC)c(-n2c(=S)[nH]c3cc(C(=O)Nc4ccc5c(c4)CCC5)ccc3c2=O)c1`, the corrected activity, negative = more killing was -3.65% and the z-score is -1.16.

For the compound `CCOc1ccc2nc(SCCC(=O)Nc3ccc(OC)cc3)sc2c1`, the corrected activity, negative = more killing is -5.58% and the z-score was -2.99.

On to `COc1ccc(-c2ccc3c(N)c(C(=O)NCc4ccc(C(F)(F)F)cc4)sc3n2)cc1`, for which the corrected activity, negative = more killing was -1.13% and the z-score is -0.339.

On to `CCOC(=O)c1ccc(N=c2oc3ccccc3cc2C(=O)Nc2ccccc2)cc1`, for which the corrected activity, negative = more killing is 2.85% and the z-score was 1.01.

As to `O=C(O)CCn1ncc2ccccc21`, the corrected activity, negative = more killing is -4.13% and the z-score was -1.31.

Turning to `CCCCNCCCOc1cccc(Br)c1`, the corrected activity, negative = more killing is -0.452% and the z-score is -0.168.

As to `COc1ccc(C(=O)NC23CC4CC(CC(C4)C2)C3)c(OC)c1`, the corrected activity, negative = more killing was -4.55% and the z-score was -1.79.

Regarding `Cc1ccc(OCCN2CCNCC2)c(Br)c1`, the corrected activity, negative = more killing was -2.45% and the z-score was -1.36.

For the compound `COc1ccc(OC)c(NC(=O)C(N)=O)c1`, the corrected activity, negative = more killing is 1.08% and the z-score was 0.459.

For the compound `Cc1noc(C)c1S(=O)(=O)Nc1ccc(C(=O)Nc2cccc(Cl)c2)cc1`, the corrected activity, negative = more killing is -7.43% and the z-score was -1.82.
